Reference: article PMC7862700, “An all-to-all approach to the identification of sequence-specific readers for epigenetic DNA modifications on cytosine”

Columns and labels:
Experiment in all cases: DAPPL (digital affinity profiling via proximity ligation, sequencing); 10 mM Tris-HCl pH 7.5, 50 mM NaCl, 1 mM DTT, 4% glycerol, room temperature, 30 min; GST-TFs on glutathione beads, 16-mer random dsDNA library, 0.1% formaldehyde crosslink after washing; high values mean tight binding
FLI1 = target: T1, FLI1 (Homo sapiens, UniProt Q01543 1-452); conditions: protein: recombinant; tags: N-terminal GST; dsDNA, one strand shown
T1 sequence: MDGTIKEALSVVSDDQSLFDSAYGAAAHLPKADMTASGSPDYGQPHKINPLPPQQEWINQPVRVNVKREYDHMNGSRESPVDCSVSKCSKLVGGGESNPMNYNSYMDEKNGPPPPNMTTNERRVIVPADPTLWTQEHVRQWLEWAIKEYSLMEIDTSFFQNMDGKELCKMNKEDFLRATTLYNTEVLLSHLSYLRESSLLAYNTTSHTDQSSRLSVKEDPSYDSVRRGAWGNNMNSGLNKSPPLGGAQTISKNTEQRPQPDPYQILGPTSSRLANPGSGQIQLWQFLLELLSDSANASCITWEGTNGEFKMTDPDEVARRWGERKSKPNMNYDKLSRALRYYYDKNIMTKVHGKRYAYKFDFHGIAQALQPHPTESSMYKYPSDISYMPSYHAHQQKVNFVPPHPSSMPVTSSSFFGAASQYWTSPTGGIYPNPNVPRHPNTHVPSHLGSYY
In short: (§1)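 GST fusions of human transcription factors were expressed in yeast and captured with glutathione beads. Once given DNA barcodes and pooled alongside a tag-only sample, they were incubated for 30 min at room temperature with 200 nmole of a random double-stranded 16-mer DNA library in Tris/NaCl/DTT/glycerol buffer, then washed, crosslinked (0.1% formaldehyde), proximity-ligated, PCR-amplified and sequenced on an Illumina NextSeq500. The binding signal of each hexamer is its read frequency for a factor divided by its frequency for the tag-only sample.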

ELK1 = target: T2, ELK1 (Homo sapiens, UniProt P19419 1-428); conditions: protein: recombinant; tags: N-terminal GST; dsDNA, one strand shown
T2 sequence: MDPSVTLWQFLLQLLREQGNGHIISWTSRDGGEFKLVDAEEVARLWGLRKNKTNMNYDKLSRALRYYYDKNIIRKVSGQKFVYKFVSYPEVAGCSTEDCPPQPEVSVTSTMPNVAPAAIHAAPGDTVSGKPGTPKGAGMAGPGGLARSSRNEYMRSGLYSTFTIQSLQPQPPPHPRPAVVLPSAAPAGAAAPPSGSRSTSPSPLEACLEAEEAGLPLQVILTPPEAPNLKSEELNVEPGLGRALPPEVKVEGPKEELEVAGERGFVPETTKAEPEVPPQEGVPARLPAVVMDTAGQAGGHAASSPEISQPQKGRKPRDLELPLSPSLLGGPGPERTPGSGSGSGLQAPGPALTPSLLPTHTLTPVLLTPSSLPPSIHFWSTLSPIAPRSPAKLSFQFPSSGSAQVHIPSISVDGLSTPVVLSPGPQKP
In short: as §1

GABPA = target: T3, GABPA (Homo sapiens, UniProt Q06546 1-454); conditions: protein: recombinant; tags: N-terminal GST; dsDNA, one strand shown
T3 sequence: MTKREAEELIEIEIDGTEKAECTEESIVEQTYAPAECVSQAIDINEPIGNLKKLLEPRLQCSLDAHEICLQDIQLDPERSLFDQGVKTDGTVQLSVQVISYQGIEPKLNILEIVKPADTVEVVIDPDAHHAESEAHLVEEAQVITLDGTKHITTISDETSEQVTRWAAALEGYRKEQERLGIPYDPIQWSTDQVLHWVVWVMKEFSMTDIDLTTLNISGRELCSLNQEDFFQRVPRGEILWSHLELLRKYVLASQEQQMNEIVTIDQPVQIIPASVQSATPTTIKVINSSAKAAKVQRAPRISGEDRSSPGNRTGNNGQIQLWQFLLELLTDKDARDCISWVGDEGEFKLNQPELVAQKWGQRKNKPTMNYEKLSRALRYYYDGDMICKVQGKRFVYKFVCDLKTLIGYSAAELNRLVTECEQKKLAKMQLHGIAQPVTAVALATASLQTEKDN
In short: as §1

ERG = target: T4, ERG (Homo sapiens, UniProt P11308 1-479); conditions: protein: recombinant; tags: N-terminal GST; dsDNA, one strand shown
T4 sequence: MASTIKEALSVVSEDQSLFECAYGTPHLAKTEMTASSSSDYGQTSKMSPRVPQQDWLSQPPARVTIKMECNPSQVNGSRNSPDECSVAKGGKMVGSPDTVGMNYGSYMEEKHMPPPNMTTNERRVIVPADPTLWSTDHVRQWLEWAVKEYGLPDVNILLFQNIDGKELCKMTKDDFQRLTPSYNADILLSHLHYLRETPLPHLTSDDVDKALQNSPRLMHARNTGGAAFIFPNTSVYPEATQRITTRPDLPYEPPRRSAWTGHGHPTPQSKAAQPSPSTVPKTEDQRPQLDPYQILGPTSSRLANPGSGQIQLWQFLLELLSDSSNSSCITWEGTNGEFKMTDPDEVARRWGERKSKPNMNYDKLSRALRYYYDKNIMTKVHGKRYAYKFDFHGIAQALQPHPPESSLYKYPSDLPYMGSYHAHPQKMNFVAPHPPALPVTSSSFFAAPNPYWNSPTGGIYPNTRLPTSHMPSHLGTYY
In short: as §1

ELF1 = ELF1 (Homo sapiens, UniProt P32519 1-619); conditions: protein: recombinant; tags: N-terminal GST; dsDNA, one strand shown
In short: as §1

EHF = target: T5, EHF (Homo sapiens, UniProt Q9NZC4 1-300); conditions: protein: recombinant; tags: N-terminal GST; dsDNA, one strand shown
T5 sequence: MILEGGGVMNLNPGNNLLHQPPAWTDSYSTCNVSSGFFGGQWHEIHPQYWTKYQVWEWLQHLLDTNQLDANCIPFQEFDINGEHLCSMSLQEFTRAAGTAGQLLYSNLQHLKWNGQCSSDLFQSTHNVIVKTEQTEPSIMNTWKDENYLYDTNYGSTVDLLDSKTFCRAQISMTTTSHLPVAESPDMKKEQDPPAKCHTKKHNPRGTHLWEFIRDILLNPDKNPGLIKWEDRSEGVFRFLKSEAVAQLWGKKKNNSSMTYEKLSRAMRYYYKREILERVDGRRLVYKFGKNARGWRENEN
In short: as §1

SPI1 = SPI1 (Homo sapiens, UniProt P17947 1-270); conditions: protein: recombinant; tags: N-terminal GST; dsDNA, one strand shown
In short: as §1

SPIB = SPIB (Homo sapiens, UniProt Q01892 1-262); conditions: protein: recombinant; tags: N-terminal GST; dsDNA, one strand shown
In short: as §1

ELK3 = target: T6, ELK3 (Homo sapiens, UniProt P41970 1-407); conditions: protein: recombinant; tags: N-terminal GST; dsDNA, one strand shown
T6 sequence: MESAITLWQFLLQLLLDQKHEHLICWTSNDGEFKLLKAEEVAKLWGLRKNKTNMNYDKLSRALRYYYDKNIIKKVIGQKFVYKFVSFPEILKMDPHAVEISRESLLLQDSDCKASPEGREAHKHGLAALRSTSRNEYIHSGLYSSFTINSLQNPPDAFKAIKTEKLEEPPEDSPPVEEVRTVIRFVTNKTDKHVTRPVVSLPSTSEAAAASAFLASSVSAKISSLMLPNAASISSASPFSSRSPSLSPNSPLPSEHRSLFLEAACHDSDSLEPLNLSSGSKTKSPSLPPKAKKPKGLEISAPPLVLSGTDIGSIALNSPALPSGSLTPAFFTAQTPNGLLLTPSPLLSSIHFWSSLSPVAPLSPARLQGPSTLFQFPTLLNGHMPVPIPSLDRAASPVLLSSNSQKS
In short: as §1

FEV = target: T7, FEV (Homo sapiens, UniProt Q99581 1-238); conditions: protein: recombinant; tags: N-terminal GST; dsDNA, one strand shown
T7 sequence: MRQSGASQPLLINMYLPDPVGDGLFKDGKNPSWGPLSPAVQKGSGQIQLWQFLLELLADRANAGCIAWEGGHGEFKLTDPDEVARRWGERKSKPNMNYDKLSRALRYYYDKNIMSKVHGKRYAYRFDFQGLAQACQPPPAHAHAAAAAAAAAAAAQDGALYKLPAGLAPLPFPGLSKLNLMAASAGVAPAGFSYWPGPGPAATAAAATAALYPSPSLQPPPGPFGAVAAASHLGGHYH
In short: as §1

ETV5 = ETV5 (Homo sapiens, UniProt P41161 1-510); conditions: protein: recombinant; tags: N-terminal GST; dsDNA, one strand shown
In short: as §1

HSF1 = HSF1 (Homo sapiens, UniProt Q00613 1-529); conditions: protein: recombinant; tags: N-terminal GST; chain copies: 3; dsDNA, one strand shown
In short: as §1

SPIC = target: T8, SPIC (Homo sapiens, UniProt Q8N5J4 1-248); conditions: protein: recombinant; tags: N-terminal GST; dsDNA, one strand shown
T8 sequence: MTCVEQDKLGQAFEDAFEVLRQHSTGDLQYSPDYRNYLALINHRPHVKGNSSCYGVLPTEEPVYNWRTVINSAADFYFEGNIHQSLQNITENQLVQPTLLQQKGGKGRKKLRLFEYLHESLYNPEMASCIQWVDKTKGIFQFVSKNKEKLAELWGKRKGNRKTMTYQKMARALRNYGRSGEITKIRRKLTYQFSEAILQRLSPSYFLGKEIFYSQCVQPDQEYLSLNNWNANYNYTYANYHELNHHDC
In short: as §1

ELF4 = ELF4 (Homo sapiens, UniProt Q99607 1-663); conditions: protein: recombinant; tags: N-terminal GST; dsDNA, one strand shown
In short: as §1

ELK4 = target: T9, ELK4 (Homo sapiens, UniProt P28324-2 1-405); conditions: protein: recombinant; tags: N-terminal GST; dsDNA, one strand shown
T9 sequence: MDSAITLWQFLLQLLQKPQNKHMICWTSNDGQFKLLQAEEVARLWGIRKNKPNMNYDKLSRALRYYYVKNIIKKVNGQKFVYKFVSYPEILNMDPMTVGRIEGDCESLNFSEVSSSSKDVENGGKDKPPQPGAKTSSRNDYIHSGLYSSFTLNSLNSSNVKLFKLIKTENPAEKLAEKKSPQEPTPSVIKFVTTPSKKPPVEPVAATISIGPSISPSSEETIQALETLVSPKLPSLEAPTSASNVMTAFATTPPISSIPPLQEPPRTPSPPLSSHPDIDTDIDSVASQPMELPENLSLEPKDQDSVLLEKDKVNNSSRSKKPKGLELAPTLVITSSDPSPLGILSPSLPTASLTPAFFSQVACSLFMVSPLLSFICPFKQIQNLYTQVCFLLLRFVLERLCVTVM
In short: as §1

ETV2 = target: T10, ETV2 (Homo sapiens, UniProt O00321 1-342); conditions: protein: recombinant; tags: N-terminal GST; dsDNA, one strand shown
T10 sequence: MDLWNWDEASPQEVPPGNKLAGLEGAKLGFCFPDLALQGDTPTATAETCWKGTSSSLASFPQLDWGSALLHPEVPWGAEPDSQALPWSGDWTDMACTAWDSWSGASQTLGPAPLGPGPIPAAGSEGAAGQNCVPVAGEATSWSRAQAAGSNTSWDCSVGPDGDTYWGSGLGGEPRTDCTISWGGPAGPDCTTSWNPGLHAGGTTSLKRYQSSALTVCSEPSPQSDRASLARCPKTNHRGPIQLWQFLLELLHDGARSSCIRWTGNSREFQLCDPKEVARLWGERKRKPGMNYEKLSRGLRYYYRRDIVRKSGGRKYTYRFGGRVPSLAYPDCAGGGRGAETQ
In short: as §1

ELF3 = target: T11, ELF3 (Homo sapiens, UniProt P78545 1-371); conditions: protein: recombinant; tags: N-terminal GST; dsDNA, one strand shown
T11 sequence: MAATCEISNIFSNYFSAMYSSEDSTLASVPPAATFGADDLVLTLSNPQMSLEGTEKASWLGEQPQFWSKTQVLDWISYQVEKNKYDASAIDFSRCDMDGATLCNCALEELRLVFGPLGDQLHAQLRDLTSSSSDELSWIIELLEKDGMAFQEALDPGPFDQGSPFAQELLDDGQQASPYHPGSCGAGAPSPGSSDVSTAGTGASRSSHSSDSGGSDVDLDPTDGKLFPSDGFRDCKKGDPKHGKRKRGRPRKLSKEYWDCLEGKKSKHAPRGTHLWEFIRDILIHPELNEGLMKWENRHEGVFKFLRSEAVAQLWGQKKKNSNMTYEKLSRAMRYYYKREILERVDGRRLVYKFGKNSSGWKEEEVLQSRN
In short: as §1

CRX = CRX (Homo sapiens, UniProt O43186 1-299); conditions: protein: recombinant; tags: N-terminal GST; dsDNA, one strand shown
In short: as §1

ETV1 = ETV1 (Homo sapiens, UniProt P50549 1-477); conditions: protein: recombinant; tags: N-terminal GST; dsDNA, one strand shown
In short: as §1

Chain of ELF1 (P32519 whole entry): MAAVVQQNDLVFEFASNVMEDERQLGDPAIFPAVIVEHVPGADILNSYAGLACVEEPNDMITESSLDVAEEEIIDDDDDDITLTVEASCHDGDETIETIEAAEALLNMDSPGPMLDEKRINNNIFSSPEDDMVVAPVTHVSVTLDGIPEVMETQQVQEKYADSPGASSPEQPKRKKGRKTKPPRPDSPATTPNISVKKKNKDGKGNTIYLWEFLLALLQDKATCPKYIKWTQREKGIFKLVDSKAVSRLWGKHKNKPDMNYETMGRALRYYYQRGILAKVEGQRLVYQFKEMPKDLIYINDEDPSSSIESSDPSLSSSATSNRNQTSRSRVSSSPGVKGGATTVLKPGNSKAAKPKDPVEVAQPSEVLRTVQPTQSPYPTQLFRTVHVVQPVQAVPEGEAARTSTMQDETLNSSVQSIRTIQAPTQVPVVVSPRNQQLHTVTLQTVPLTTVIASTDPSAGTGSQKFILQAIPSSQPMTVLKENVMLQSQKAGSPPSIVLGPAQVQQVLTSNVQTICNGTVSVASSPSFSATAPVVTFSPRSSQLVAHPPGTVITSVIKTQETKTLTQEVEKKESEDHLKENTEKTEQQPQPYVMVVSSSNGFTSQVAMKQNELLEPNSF
Chain of HSF1 (Q00613 whole entry): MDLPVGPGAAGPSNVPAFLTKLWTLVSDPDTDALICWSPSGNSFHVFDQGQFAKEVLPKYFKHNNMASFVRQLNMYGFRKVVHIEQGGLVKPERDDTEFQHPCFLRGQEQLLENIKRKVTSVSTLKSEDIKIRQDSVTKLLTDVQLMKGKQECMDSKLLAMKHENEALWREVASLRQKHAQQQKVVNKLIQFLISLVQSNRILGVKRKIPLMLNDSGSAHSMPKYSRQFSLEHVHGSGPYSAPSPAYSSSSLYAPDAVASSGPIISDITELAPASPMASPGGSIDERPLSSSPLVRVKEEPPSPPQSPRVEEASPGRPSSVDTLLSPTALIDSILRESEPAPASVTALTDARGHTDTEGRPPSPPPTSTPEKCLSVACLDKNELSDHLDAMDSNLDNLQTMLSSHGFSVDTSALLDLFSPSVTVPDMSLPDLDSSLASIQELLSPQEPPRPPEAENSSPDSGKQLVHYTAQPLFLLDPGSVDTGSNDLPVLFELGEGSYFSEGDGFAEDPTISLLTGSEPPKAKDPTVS
Chain of CRX (O43186 whole entry): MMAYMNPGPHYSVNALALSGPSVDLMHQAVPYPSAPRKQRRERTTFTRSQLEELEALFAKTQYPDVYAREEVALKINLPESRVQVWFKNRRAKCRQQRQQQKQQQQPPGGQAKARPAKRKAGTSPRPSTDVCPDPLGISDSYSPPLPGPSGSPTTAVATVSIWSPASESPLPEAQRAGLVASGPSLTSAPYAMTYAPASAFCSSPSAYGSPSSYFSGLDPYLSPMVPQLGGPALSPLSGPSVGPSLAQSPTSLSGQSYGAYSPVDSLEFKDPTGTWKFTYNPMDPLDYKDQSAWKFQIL
Chain of SPIB (Q01892 whole entry): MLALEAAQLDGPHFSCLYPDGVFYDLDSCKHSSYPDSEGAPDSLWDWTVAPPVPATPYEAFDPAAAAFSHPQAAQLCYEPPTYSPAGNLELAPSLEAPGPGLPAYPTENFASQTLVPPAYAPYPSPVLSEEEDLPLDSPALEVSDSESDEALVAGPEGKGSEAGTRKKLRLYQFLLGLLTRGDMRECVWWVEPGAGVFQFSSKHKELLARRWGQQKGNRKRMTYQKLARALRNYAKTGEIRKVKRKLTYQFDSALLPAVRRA
Chain of ETV5 (P41161 whole entry): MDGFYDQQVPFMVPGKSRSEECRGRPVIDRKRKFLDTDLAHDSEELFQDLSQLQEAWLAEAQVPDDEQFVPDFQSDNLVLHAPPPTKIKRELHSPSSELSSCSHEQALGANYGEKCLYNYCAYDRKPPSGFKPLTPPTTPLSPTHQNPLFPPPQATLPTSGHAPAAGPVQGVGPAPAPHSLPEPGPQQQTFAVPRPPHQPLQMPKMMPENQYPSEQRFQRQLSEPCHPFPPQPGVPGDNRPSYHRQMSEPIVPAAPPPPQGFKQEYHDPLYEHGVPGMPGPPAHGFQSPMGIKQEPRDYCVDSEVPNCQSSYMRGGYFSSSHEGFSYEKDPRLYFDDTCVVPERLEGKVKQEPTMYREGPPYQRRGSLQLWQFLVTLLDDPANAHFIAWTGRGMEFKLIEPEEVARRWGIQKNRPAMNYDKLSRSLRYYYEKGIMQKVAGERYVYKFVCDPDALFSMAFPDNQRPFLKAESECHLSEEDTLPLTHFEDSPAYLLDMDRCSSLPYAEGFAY
Chain of ETV1 (P50549 whole entry): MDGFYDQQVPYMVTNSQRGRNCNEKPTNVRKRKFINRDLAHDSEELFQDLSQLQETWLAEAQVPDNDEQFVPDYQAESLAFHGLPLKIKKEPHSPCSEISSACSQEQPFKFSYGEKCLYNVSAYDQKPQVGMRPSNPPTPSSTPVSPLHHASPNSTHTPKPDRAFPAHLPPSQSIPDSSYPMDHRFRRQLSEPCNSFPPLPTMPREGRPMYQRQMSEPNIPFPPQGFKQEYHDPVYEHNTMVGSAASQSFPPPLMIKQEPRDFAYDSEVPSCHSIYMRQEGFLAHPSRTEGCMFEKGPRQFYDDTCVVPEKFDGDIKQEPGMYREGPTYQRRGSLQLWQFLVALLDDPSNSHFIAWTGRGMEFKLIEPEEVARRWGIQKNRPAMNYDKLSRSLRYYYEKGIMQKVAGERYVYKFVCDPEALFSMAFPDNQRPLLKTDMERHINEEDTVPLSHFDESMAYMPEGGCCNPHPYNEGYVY
Chain of ELF4 (Q99607 whole entry): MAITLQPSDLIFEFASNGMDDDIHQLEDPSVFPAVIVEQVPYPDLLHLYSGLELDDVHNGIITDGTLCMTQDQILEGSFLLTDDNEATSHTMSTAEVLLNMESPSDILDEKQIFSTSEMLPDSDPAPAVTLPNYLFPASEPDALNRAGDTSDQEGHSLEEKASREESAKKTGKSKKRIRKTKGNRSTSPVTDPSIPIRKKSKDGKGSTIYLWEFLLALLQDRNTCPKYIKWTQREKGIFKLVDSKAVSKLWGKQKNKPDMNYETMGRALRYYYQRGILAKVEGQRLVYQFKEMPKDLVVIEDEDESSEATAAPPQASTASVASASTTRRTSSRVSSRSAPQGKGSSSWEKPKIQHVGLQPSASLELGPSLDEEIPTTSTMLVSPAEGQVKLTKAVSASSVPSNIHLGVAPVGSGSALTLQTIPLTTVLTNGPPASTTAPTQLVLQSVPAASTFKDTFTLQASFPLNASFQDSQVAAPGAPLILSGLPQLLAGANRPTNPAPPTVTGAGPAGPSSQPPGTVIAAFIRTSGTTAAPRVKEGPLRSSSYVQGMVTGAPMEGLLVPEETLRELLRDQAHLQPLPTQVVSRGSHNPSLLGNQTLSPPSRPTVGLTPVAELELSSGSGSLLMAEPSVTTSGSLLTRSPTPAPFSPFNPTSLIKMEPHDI

GAATCC was tested, and the binding signal (FLI1) was 1.15 fold enrichment (6-mer frequency, TF over GST control), the binding signal (ELK1) was 1.09 fold enrichment (6-mer frequency, TF over GST control) and the binding signal (GABPA) was 1.08 fold enrichment (6-mer frequency, TF over GST control). For the same sequence, the binding signal (ERG) was 1.18 fold enrichment (6-mer frequency, TF over GST control), the binding signal (ELF1) was 1.13 fold enrichment (6-mer frequency, TF over GST control) and the binding signal (EHF) was 1.14 fold enrichment (6-mer frequency, TF over GST control). For the same sequence, the binding signal (SPI1) was 1.14 fold enrichment (6-mer frequency, TF over GST control), the binding signal (SPIB) was 1.11 fold enrichment (6-mer frequency, TF over GST control) and the binding signal (ELK3) was 1.08 fold enrichment (6-mer frequency, TF over GST control). For the same sequence, the binding signal (FEV) was 1.13 fold enrichment (6-mer frequency, TF over GST control), the binding signal (ETV5) was 1.17 fold enrichment (6-mer frequency, TF over GST control) and the binding signal (HSF1) was 1.21 fold enrichment (6-mer frequency, TF over GST control). For the same sequence, the binding signal (SPIC) was 1.1 fold enrichment (6-mer frequency, TF over GST control), the binding signal (ELF4) was 1.12 fold enrichment (6-mer frequency, TF over GST control) and the binding signal (ELK4) was 1.19 fold enrichment (6-mer frequency, TF over GST control). The binding signal (ETV2) was 1.09 fold enrichment (6-mer frequency, TF over GST control), the binding signal (ELF3) was 1.02 fold enrichment (6-mer frequency, TF over GST control) and the binding signal (CRX) was 1.19 fold enrichment (6-mer frequency, TF over GST control). The binding signal (ETV1) was 1.13 fold enrichment (6-mer frequency, TF over GST control).
